Assay results: PubChem BioAssay
Where “and” joins values, the source holds several entries; their conditions need not be identical. Equal values may be shown once. Calls of active or inactive are those of the source. Unless noted, no stated cut-off is given here; in the data, active means inhibition above about 80%; inactive means the rest.

What was measured:
F380Y = test: BK channel mutant inhibitors and activators – cell-based, U2OS BacMam, thallium flux, beta subunits, selectivity assay, profiling panel (AID 1259406;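 active means thallium flux through the channel raised or lowered by more than 3 SD from vehicle-only wells, actives on both sides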;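 further: initial slope of Thallos dye fluorescence rise after thallium is added; log ratio against the mean of 0.3% DMSO vehicle wells on the same plate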); conditions: U2OS BacMam BK variants, at 30 µM
F380Y/beta1 = test: as above; conditions: U2OS BacMam BK variants, at 30 µM
[1] = growth inhibition, single agents and combos, UWB1.289, cell-based, BGB or cisplatin combos, synergistic combos for chromothripsis tumors (AID 1671456); conditions: UWB1.289 ovarian carcinoma cells, stronger effect = higher value;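 further: cells exposed to compound for four days; 0% = vehicle DMSO and 100% = killing by high DMSO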
[2] = growth inhibition, single agents and combos, LFS_MB_2R, cell-based, cisplatin combos, synergistic combos for chromothripsis tumors (AID 1671457); conditions: LFS_MB_2R medulloblastoma cells, stronger effect = higher value;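 further: cells exposed to compound for four days before readout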
[3] = growth inhibition, MDA-MB-436, cell-based, BGB or cisplatin combos, synergistic combos for chromothripsis tumors (AID 1671458; call rule not given here;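 further: cells exposed for 96 hours; 0% = vehicle DMSO and 100% = killing by high DMSO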); conditions: MDA-MB-436 breast carcinoma growth inhibition, drug combinations, stronger effect = higher value
[4] = UWB1.289_BRCA1 ovarian cancer growth, cell-based, BGB or cisplatin combinations (AID 1671459); conditions: UWB1.289 BRCA1 ovarian carcinoma, drug combinations, stronger effect = higher value
[5] = drug combination toxicity in non-malignant astrocytes – cell-based, BGB or cisplatin IC20 combos, cytotoxicity control for chromothriptic childhood tumor combination screen (AID 1671460); conditions: Human astrocytes, viability inhibition, drug combinations, at 0.5 µM, stronger effect = higher value;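 further: cells exposed to compounds for 96 hours before viability readout; 0% = vehicle and 100% = killing control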
[6] = BT084 cell growth, single and combined drugs, ICGC_MB145, cisplatin and BGB IC40 combos (AID 1671461); conditions: BT084 medulloblastoma cells, drug combinations, stronger effect = higher value;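 further: cells exposed to drugs for 96 hours; 0% = vehicle DMSO and 100% = high DMSO full killing control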
[7] = RCMB18 cell growth, single agent and combined, cisplatin and BGB IC40 combos (AID 1671462); conditions: RCMB18 medulloblastoma cells, stronger effect = higher value;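 further: cells exposed to compound for four days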
[8] = CRL1545 cell growth, single agent and combined, cisplatin and BGB IC20 combos (AID 1671464); conditions: CRL1545 osteosarcoma cells, stronger effect = higher value;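 further: cells exposed to compound for 96 hours before readout; 0% = vehicle DMSO and 100% = high DMSO killing control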
[9] = measured here: inhibition with BGB combination, at 0.05 µM
[10] = measured here: inhibition with cisplatin combination, at 0.05 µM
[11] = measured here: combination with cisplatin, at 0.5 µM
[12] = measured here: combination with cisplatin, at 5 µM
[13] = measured here: BGB combination, at 0.5 µM
[14] = measured here: BGB combination, at 5 µM
[15] = measured here: cisplatin combination, at 0.5 µM
[16] = measured here: cisplatin combination, at 5 µM
[17] = BGB combination, concentration series, at 5 µM
[18] = cisplatin combination, concentration series, at 5 µM
[19] = measured here: combo with BGB IC20
[20] = measured here: combo with cisplatin IC20
[21] = cisplatin combination, at 0.5 µM
[22] = measured here: BGB IC40 combination 0.05 uM, at 0.05 µM
[23] = measured here: BGB IC40 combination, at 0.05 µM
[24] = measured here: with BGB IC20 combination, at 0.5 µM
[25] = measured here: with cisplatin IC20 combination, at 0.5 µM

CCc1c(C)[nH]c2c1C(=O)C(CN1CCOCC1)CC2 (centres undefined)
log fold change Tl+ flux (F380Y): 0.0409 (inactive)
log fold change Tl+ flux (F380Y/beta1): 0.015 (inactive)

CC(C)[C@H](N)C(=O)OCCOCn1cnc2c(=O)[nH]c(N)nc21
log fold change Tl+ flux (F380Y): -0.0232 (inactive)
log fold change Tl+ flux (F380Y/beta1): -0.0206 (inactive)

CC[N+](C)(CC)CCOC(=O)C(O)(c1ccccc1)C1CCCCC1 (centres undefined)
log fold change Tl+ flux (F380Y): -0.192 (active)
log fold change Tl+ flux (F380Y/beta1): -0.0336 (inactive)

CC1(C)S[C@@H]2[C@H](N=CN3CCCCCC3)C(=O)N2[C@H]1C(=O)O
log fold change Tl+ flux (F380Y): 0.00482 (inactive)
log fold change Tl+ flux (F380Y/beta1): 0.0062 (inactive)

C#C[C@]1(O)CC[C@H]2[C@@H]3[C@H](C)CC4=C(CCC(=O)C4)[C@H]3CC[C@@]21C
log fold change Tl+ flux (F380Y): 0.0382 (inactive)
log fold change Tl+ flux (F380Y/beta1): 0.123 (active)

S=P(N1CC1)(N1CC1)N1CC1
inhibition ([1]; at 0.5 µM): -18.2% (inactive) and 3.65% (inactive)
inhibition [1, 9]: -11.2% and -17.2%
inhibition [1, 10]: -30.7% and -4.4%
inhibition ([2]; at 0.5 µM): -6.41% (inactive) and -22.2% (inactive)
inhibition [2, 11]: -11.5% and -15%
inhibition [2, 12]: 6.16% and -16.8%
inhibition ([3]; at 0.5 µM): 3.12% (inactive) and -15.6% (inactive)
inhibition [3, 13]: 5.95% and -18.7%
inhibition [3, 14]: 29.4% and 17.8%
inhibition [3, 15]: -1.16% and -30.9%
inhibition [3, 16]: 28.2% and 9.67%
inhibition [4, 17]: 4.52% and 17.6%
inhibition ([4]; at 0.5 µM): -8.8% (inactive) and -2.14% (inactive)
inhibition [4, 18]: 2.09% and 16%
inhibition [5]: -9.07% (inactive) and -1.79% (inactive)
inhibition [5, 19]: 3.46% and -2.7%
inhibition [5, 20]: -14.4% and -11.6%
inhibition ([6]; at 0.5 µM): 0.706% (inactive) and -3.22% (inactive)
inhibition [6, 21]: -14.4% and 6.01%
inhibition ([6]; cisplatin combination, at 5 µM): -20% and -51.6%
inhibition [6, 22]: -8.78% and -15.6%
inhibition ([6]; single agent, at 5 µM): -22.6% and -19.6%
inhibition ([7]; at 0.5 µM): -6.9% (inactive) and -9.28% (inactive)
inhibition ([7]; cisplatin combo, at 5 µM): -6.08% and -6.23%
inhibition [7, 23]: -9.84% and -6.48%
inhibition [7, 11]: -21.1% and 0.266%
inhibition ([7]; single agent, at 5 µM): -45.9% and -29.6%
inhibition ([8]; at 0.5 µM): -18.6% (inactive) and -31% (inactive)
inhibition [8, 24]: 7.82% and -2.28%
inhibition [8, 25]: -31.7% and -45.4%
inhibition ([8]; single agent, at 0.05 µM): -43.5% and 4.65%
inhibition ([8]; single agent, at 5 µM): -38.5% and 10.3%

CN(C)c1ccc(C(=C2C=CC(=[N+](C)C)C=C2)c2ccc(N(C)C)cc2)cc1
inhibition ([1]; at 0.5 µM): 68.6% (inactive)
inhibition [1, 9]: -11.5%
inhibition [1, 10]: 0.874%
inhibition ([2]; at 0.5 µM): 55.4% (inactive)
inhibition [2, 11]: 59.1%
inhibition [2, 12]: 89.4%
inhibition ([3]; at 0.5 µM): 80.4% (active)
inhibition [3, 13]: 73.7%
inhibition [3, 14]: 97.1%
inhibition [3, 15]: 80.1%
inhibition [3, 16]: 98.7%
inhibition [4, 17]: 105%
inhibition ([4]; at 0.5 µM): 71.7% (inactive)
inhibition [4, 18]: 110%
inhibition [5]: 67.2% (inactive)
inhibition [5, 19]: 65.8%
inhibition [5, 20]: 54.6%
inhibition ([6]; at 0.5 µM): 70.2% (inactive)
inhibition [6, 21]: 82.8%
inhibition ([6]; cisplatin combination, at 5 µM): 101%
inhibition [6, 22]: -10.9%
inhibition ([6]; single agent, at 5 µM): 103%
inhibition ([7]; at 0.5 µM): 64.4% (inactive)
inhibition ([7]; cisplatin combo, at 5 µM): 97.3%
inhibition [7, 23]: 11.2%
inhibition [7, 11]: 59.9%
inhibition ([7]; single agent, at 5 µM): 94.1%
inhibition ([8]; at 0.5 µM): 99.5% (active)
inhibition [8, 24]: 99.4%
inhibition [8, 25]: 99.5%
inhibition ([8]; single agent, at 0.05 µM): 17.4%
inhibition ([8]; single agent, at 5 µM): 99.6%
